From PubChem BioAssay
Giardia killer = Small Molecules that selectively kill Giardia lamblia: qHTS. Giardia lamblia trophozoite viability. activity change, % at 7.66 µM, hits read low. 340,000 compounds, 0.15% hits. AID 540267, 2011; in the data active = activity change below about -80%; inconclusive = between about -30% and that limit;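 also: parasites exposed to compound for two days anaerobically before the ATP read; % is scaled to controls: 0 for no effect and ±100 for the full control effect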
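Anaerobic 48 hrs incubation at 37 deg C of 100 trophozoites/well with test compounds; ATPLite 1-Step luminescence, 15-30 min RT, reports cellular ATP as viability.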
ELG1 repair inh = qHTS screen for small molecules that inhibit ELG1-dependent DNA repair in human embryonic kidney (HEK293T) cells expressing luciferase-tagged ELG1; Potency, µM (top dose mostly 46.1 µM), for inactives: at the top dose activity change, negative = inhibition, usual class: inhibitors; AID 504467, 2011; HEK293T ELG1-luciferase reporter, luminescence, 16 h; DNA damage induced by 5-fluorouridine; 330,000 compounds, 2.3% hits; also: potency is read from the fitted curve at half-maximal effect; % is scaled to controls: 0 for no effect and ±100 for the full control effect; nearly all actives have a fitted effect of over 55% in size
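Cells (2,000 per well) received 5-fluorouridine plus test compound or DMSO and were incubated 16 hr at 37 °C, 5% CO2. Luciferase activity was read by luminescence 30 min after ONE-Glo addition; signal suppression marked inhibition of damage-induced ELG1 function.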
RORgamma inh = qHTS for inhibitors of ROR gamma transcriptional activity | AID 2551, 2010 | Drosophila S2 Gal4-RORgamma UAS-luciferase reporter, 20 h | Potency, µM (series often up to 53.6 µM), without a hit: at the top dose activity change, negative = inhibition, most hits filed as inhibitors | 310,000 compounds, 5.4% hits; also: potency is read from the fitted curve at half-maximal effect; % is scaled to controls: 0 for no effect and ±100 for the full control effect; nearly all actives have a fitted effect of over 60% in size
Target sequence (P51450 whole entry, looked up, the tested form may be a part): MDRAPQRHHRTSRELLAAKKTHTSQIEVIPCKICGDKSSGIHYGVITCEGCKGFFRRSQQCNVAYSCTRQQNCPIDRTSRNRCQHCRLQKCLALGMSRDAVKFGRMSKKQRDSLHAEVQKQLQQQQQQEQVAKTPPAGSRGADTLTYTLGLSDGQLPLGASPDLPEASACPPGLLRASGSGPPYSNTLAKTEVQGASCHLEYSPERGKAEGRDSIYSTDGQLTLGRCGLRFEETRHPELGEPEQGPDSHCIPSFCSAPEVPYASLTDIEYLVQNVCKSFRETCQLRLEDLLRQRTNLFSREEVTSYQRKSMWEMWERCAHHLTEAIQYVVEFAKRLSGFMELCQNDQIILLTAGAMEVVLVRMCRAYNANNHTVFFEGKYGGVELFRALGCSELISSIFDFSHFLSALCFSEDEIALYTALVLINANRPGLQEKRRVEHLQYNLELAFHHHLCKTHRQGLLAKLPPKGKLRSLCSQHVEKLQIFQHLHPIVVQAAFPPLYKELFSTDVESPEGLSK
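A Gal4/UAS one-hybrid system in insect cells: metallothionein-promoter Gal4–ROR gamma fusion plus Photinus luciferase reporter. Copper sulfate 700 uM final, 20 hr ambient incubation, luminescent detection after 10 min with reagent.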
VP16 counter = VP16 counterscreen qHTS for inhibitors of ROR gamma transcriptional activity. AID 2546, 2010. 310,000 compounds, 3.5% hits. Potency, µM (top dose mostly 53.6 µM), for inactives: top-dose activity, negative = inhibition, actives largely listed as inhibitors. Drosophila S2 Gal4-VP16 UAS-luciferase, luminescence, 20 h;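 also: Gal4-VP16 expression switched on by copper sulfate through the metallothionein promoter; potency is read from the fitted curve at half-maximal effect; % is scaled to controls: 0 for no effect and ±100 for the full control effect; nearly all actives have a fitted effect of over 50% in size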
BRCA1 expr act = qHTS Assay to Identify Small Molecule Activators of BRCA1 Expression | AID 624202, 2012 | 380,000 compounds, 1.1% hits | MCF7-BRCA1-FFLuc reporter, luminescence, 48 h; response scale: scaled: vehicle 0%, 10 µM genistein 100% | Potency, µM (series often up to 46.1 µM), for inactives: at the highest dose activation, actives largely listed as activators; also: potency is read from the fitted curve at half-maximal effect; nearly all actives have a fitted effect of over 80% in size
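First, MCF7-BRCA1-FFLuc cells (2000/well) attach for 2 h; next, compounds are pin-added and incubated 48 h at 37 °C; finally, luciferase reagent is added and luminescence read after 15 min.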
p53 reactivation = qHTS assay for re-activators of p53 using a Luc reporter | H1299 p53-A138V BP100-luciferase reporter, luminescence, 24 h | Potency, µM (highest dose often 92.2 µM), inactives show at the top dose activity change, positive = activation, hits mostly activators | 320,000 compounds, 0.063% hits | AID 504706, 2011; also: potency is read from the fitted curve at half-maximal effect; % of control where 0% means no effect; nearly all actives have a fitted effect of over 45% in size
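p53-null H1299 cells stably carrying temperature-sensitive p53-A138V and a BP100-luciferase reporter were pinned with compounds (4-point, 1:5 series) and held 24 hrs at 37 deg C. Luminescence was read 10 min after detection reagent.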
Starred values were filed as active, the others as inactive; ? = inconclusive; / = not tested or not shown; [ ] = another dose, or the depositor's remark. Most compounds without a hit are left out; they make up all but 7.6% or so of the library. Unless noted, calls follow the shape of the dose curve; as a rule, active = well fitted curve in the direction sought with a large enough effect; inconclusive = small, poorly fitted or top-dose-only effect, or another doubt; inactive = no such curve, though single readings can be large; an effect the other way counts as inactive or inconclusive.

SMILES | Giardia killer | ELG1 repair inh | RORgamma inh | VP16 counter | BRCA1 expr act | p53 reactivation
CCOc1ccccc1CNc1nnnn1C | -2.8 | 10.5% | -11.1% | -2.0% | -5.8% | /
CCOc1cc(-c2c(C#N)c(N)nc3c2CCCC3C)ccc1O (configuration not stated) | 3.9 | ? | -8.1% | 4.0% | -67.1% | -2.9%
Cn1c(=O)n(CC(=O)NCc2cccnc2)c2ccccc21 | -18.1 | 11.1% | -20.7% | 1.5% | 8.3% | 3.9%
CCC(C)c1ccc(NC(=S)Nc2ccc(OC)cc2C)cc1 (configuration not stated) | -3.2 | ? | 4.2% | ? | -8.3% | 22.7%
CCOc1nc(NCc2ccco2)nc(Nc2ccc(OC)cc2)n1 | 6.4 | ? | ? | ? | 22.5% | 1.3%
O=C(NC(=S)Nc1ccc(CN2CCCCC2)cc1)c1cccc(OCc2ccccc2)c1 | 19.0 | ? | 10µM* | ? | -72.6% | 14.3%
CN(C)c1cccc(C(=O)Nc2nc3ccccc3[nH]2)c1 | ? | ? | 5.01µM* | 11.2µM* | 11.3% | 26.7%
O=[N+]([O-])c1ccc(/C=N/NC(=S)Nc2ccccc2F)o1 | -16.4 | ? | 7.08µM* | 7.94µM* | 8.4% | 33.2%
CCN(CC)c1nc(C)c(C(=S)Nc2cc([N+](=O)[O-])ccc2Cl)s1 | 30.5 | 1.1% | 3.16µM* | -8.2% | 0.1% | 4.9%
OC(COCC(F)(F)C(F)(F)C(F)(F)C(F)F)Cn1c2ccccc2c2ccccc21 (configuration not stated) | -16.3 | -18.4% | ? | 5.01µM* | -85.6% | 5.5%
c1cc(-c2nnc3sc(C4CCCCC4)nn23)ccn1 | -21.2 | 9.2µM* | -5.1%[10 µM] | 5.0% | 62.6% | 2.3%
CC(=O)Oc1cccc(N2C(=O)c3ccc(C(=O)Nc4cccnc4)cc3C2=O)c1 | ? | 22.3% | 6.3% | -0.4% | 3.7% | 4.6%
COc1ccc(S(=O)(=O)Nc2ccc3c(c2)CC(=O)N([C@@H](C)CO)C[C@@H](C)[C@@H](CN(C)Cc2ccccc2)O3)cc1 | 10.1 | -18.8% | / | / | 0.0% | 1.2%
CCn1nc(NC(=O)c2ccccc2)c2cc3cccc(C)c3nc21 | -0.9 | 7.3µM* | -8.5% | 3.4% | -9.6% | -2.7%
COc1ccc(/C=C2\SC(=S)N(CCCC(=O)NNC(=O)c3ccccc3O)C2=O)cc1 | 12.0 | ? | 0.708µM* | 1.58µM* | -85.8% | -5.5%
O=c1cc(-c2ccc(O)cc2)oc2ccccc12 | -17.3 | ? | 9.8% | 0.4% | ? | 3.5%
Clc1ccc(C2=NNC(=NCc3ccc4c(c3)OCO4)SC2)cc1 | -16.8 | ? | ? | ? | -60.6% | 2.4%
Cc1cc(Br)c2c(c1)/C(=C/C(=O)c1cccs1)C(=O)N2 | -1.0 | ? | 11.2µM* | 17.8µM* | -94.4% | -8.4%
COc1ccc(C(=O)NNC(=S)NC(=O)c2ccco2)cc1 | -7.8 | 1.3% | -12.5% | 4.4% | -91.4% | 14.9%
O=C(COc1ccc(Cl)cc1Cl)Nc1ccc(Cl)cn1 | ? | ? | ? | ? | 11.2µM* | 32.6%
COc1ccc(C(=O)N2c3ccccc3CC2C)cc1OC (configuration not stated) | 6.2 | / | -0.8% | 7.8% | 9.0% | /
CCC1C(=O)NCCN1C(=O)c1ccccc1OC1CCN(S(C)(=O)=O)CC1 (configuration not stated) | -7.7 | -9.1% | 16.4% | -5.9% | 15.5% | -3.0%
Cc1cc2n(n1)SC(Nc1ccccc1)N2 (configuration not stated) | -0.3 | ? | 3.16µM* | 4.47µM* | 36.7% | 10.6%
CCn1nnc2c(=O)oc3ccccc3c21 | 20.7 | -8.4% | -0.6% | -4.3% | -19.8% | 1.7%
CCc1ccc(-c2cc(C)no2)cc1S(=O)(=O)NCCc1ccccc1 | 1.7 | ? | ? | ? | -0.7% | 28.1%
SMILES | Giardia killer | ELG1 repair inh | RORgamma inh | VP16 counter | BRCA1 expr act | p53 reactivation
O=C(Cc1ccc(Cl)cc1)Nc1ccc(Cl)cn1 | 5.7 | 19.2% | 8.0% | -11.3% | ? | /
C=CCC1S/C(=N/N=C/c2cccs2)NC1=O (configuration not stated) | -3.3 | 15.1% | 2µM* | 5.62µM* | 16.5% | 9.0%
CN(C)S(=O)(=O)N1CCN(CC(O)COc2ccc(-c3ccccc3)cc2)CC1 (configuration not stated) | 20.5 | 20.6µM* | -2.6%[1.91 µM] | -1.3% | -9.7% | 16.0%
CCOc1ccc(-c2cc(CCCC(=O)NCc3ccc(C)cc3)no2)cc1 | -1.9 | ? | 1.26µM* | ? | -30.0% | 3.8%
CCOc1ccc(NC(=O)Nc2cc(C)ccc2F)cc1 | -2.1 | ? | 28.2% | 6.6% | 2.51µM* | ?
Cc1nc(N2CCCCC2)sc1C(=O)c1ccc(Cl)c([N+](=O)[O-])c1 | / | 18.3µM* | -21.2% | -10.1% | / | -6.7%
O=C1C=CC(=O)N1c1ccc(-c2nc3ccccc3o2)cc1 | / | / | / | / | -26.2% | /
O=C(CSc1nnc(-c2ccncc2)n1Cc1ccco1)N1c2ccccc2Sc2ccc(Cl)cc21 | 3.4 | 23.1µM* | ? | -16.4% | -31.2% | -6.4%
CCOC(=O)C1=C(C)Nc2ncnn2C1/C=C/c1ccccc1 (configuration not stated) | -4.8 | / | -38.8% | 4.9% | -62.6% | /
CN(C)NC(=S)Nc1ccc(Cl)cc1 | -5.0 | 0.0% | ? | 2.24µM* | 21.3% | 1.6%
CCCCCSc1nnc(N)s1 | -5.7 | ? | 12.5% | -0.1% | 28.2% | 0.9%
CN(C)/C=N/C(=S)Nc1ccc(Br)cc1F | -3.8 | ? | ? | 12.6µM* | ? | ?
CCCCN(C=O)c1c(CC)nc2ccc(C(=O)N3CCN(C)CC3)cn12 | / | / | / | / | -7.6% | /
CC(NC(=O)CCc1nnc(Cc2cccc(C(F)(F)F)c2)o1)C1CC1 (configuration not stated) | 0.0 | ? | 5.8% | -19.7% | 55.3% | 12.5%
Nc1nc(-c2ccccc2)cn1N | -2.3 | ? | 3.16µM* | 7.08µM* | -6.1% | 18.1%
O=C(CNc1cccc(F)c1)N1CCc2ccccc2C1 | -7.0 | ? | 20.0% | 22.6% | 7.94µM* | ?
COc1ccccc1C(=O)NNC(=O)c1ccc(Cl)cc1 | 9.0 | 8.0% | -8.7% | -6.9% | -6.8% | 5.0%
COc1cccc2cc(CC(=O)c3ccccc3)c(=O)oc12 | 16.1 | ? | -8.8% | 23.1% | 10µM* | 12.0%
NC(=O)C1CCN(C(=O)c2cccc3ccccc23)CC1 | -6.0 | -2.1% | -15.1% | -5.5% | 12.5% | /
Cc1ccc(C#CC[N+](C)(C)CC#Cc2ccccc2)cc1 | -2.4 | ? | -6.4% | -14.9% | -33.7% | 9.1%
COc1ccc(Cl)cc1-c1nc(-c2ccc(NC(=O)c3cccs3)cc2)no1 | 24.2 | -1.7% | 30.6% | 2.4% | -0.1% | 0.0%
